Measured values: the supplement of paper PMC11219838

How the values were obtained:
Details in all cases: 60 µM; 5 days; temperature: 20 °C
[1] = test system: Meloidogyne hapla J2; test: proportion of mobile M. hapla J2 relative to DMSO control (fraction of DMSO control); higher = more viable, less nematicidal, active = 0.7 or less
Method in brief: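 Two biological replicates were run and averaged, each on 96-well plates in which about 25 M. hapla J2 sat in distilled water per well. Compound was pinned in to give 60 µM final and 0.6% v/v DMSO, and the sealed plates were shaken at 200 rpm and 20 °C for 5 days before 2 µL 1 M NaOH was added. Mobility was scored microscopically and divided by the mean from the plate's DMSO-only wells, of which there were eight.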

[2] = test system: Caenorhabditis elegans dauer (daf-2(e1370)); test: proportion of mobile C. elegans dauer larvae relative to DMSO control (fraction of DMSO control); higher = more viable, less nematicidal, active = 0.63 or less; extreme values may be limits of the assay
Method in brief: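 Synchronized C. elegans larvae were kept for 48 h at 25 °C on MYOB plates seeded with E. coli OP50 to induce dauer formation, and roughly 20 dauers were transferred into each well of a 96-well plate containing liquid NGM. Compound was pinned in to a final concentration of 60 µM with 0.6% v/v DMSO, and the sealed plates were shaken at 200 rpm for 5 days at 20 °C. The fraction of mobile worms was scored under a dissection microscope against DMSO-only wells and averaged across two biological replicates.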

[3] = test system: Ditylenchus dipsaci; test: proportion of mobile D. dipsaci (mixed stage) relative to DMSO control (fraction of DMSO control); higher = more viable, less nematicidal, active = 0.86 or less; extreme values may be limits of the assay
Method in brief: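 The worms, D. dipsaci raised on pea plants in Gamborg B-5 agar, were recovered through a filter funnel into water. Each well of a 96-well plate then held about 20 of them in distilled water plus pinned compound at 60 µM final (0.6% v/v DMSO), and the sealed plates were shaken at 200 rpm at 20 °C for 5 days. Following addition of 2 µL 1 M NaOH, mobile worms were counted by microscopy, and mobility was expressed against DMSO controls as the average of two biological replicates.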

Cc1ccccc1-c1nnc(SCc2ccccc2)o1
inactive: proportion of mobile M. hapla J2 [1] 0.986 | proportion of mobile C. elegans dauer larvae [2] 1 | proportion of mobile D. dipsaci [3] 1

CC(C)(C)c1ccc(OCc2nc(-c3ccccc3)no2)cc1
inactive: proportion of mobile M. hapla J2 [1] 0.987 | proportion of mobile C. elegans dauer larvae [2] 1 | proportion of mobile D. dipsaci [3] 1

O=C(CSc1nnc(-c2ccc(Br)cc2)o1)OCc1ccccc1
inactive: proportion of mobile M. hapla J2 [1] 1.02 | proportion of mobile C. elegans dauer larvae [2] 1 | proportion of mobile D. dipsaci [3] 1

CCN(CC)C(=O)CSc1nnc(-c2ccc(Br)cc2)o1
inactive: proportion of mobile M. hapla J2 [1] 1.04 | proportion of mobile C. elegans dauer larvae [2] 1 | proportion of mobile D. dipsaci [3] 1

COc1cccc(-c2nc(-c3ccc(Cl)cc3)no2)c1
inactive: proportion of mobile M. hapla J2 [1] 1.04 | proportion of mobile C. elegans dauer larvae [2] 1 | proportion of mobile D. dipsaci [3] 1

COc1ccc(-c2noc(COc3ccccc3)n2)cc1
inactive: proportion of mobile M. hapla J2 [1] 1.02 | proportion of mobile C. elegans dauer larvae [2] 1 | proportion of mobile D. dipsaci [3] 1

Clc1ccc(-c2nnc(SCc3ccccc3)o2)c(Cl)c1
inactive: proportion of mobile M. hapla J2 [1] 0.957 | proportion of mobile C. elegans dauer larvae [2] 1 | proportion of mobile D. dipsaci [3] 1

Cc1ccc(-c2nc(-c3ccc4c(c3)OCO4)no2)cc1
inactive: proportion of mobile M. hapla J2 [1] 1 | proportion of mobile C. elegans dauer larvae [2] 1 | proportion of mobile D. dipsaci [3] 1

Cc1ccc(OCc2nc(-c3ccncc3)no2)cc1C
inactive: proportion of mobile M. hapla J2 [1] 1.03 | proportion of mobile C. elegans dauer larvae [2] 1 | proportion of mobile D. dipsaci [3] 1

Cc1cc(OCc2nc(-c3ccccn3)no2)c(C)cc1Br
inactive: proportion of mobile M. hapla J2 [1] 0.711 | proportion of mobile C. elegans dauer larvae [2] 1 | proportion of mobile D. dipsaci [3] 1

COc1ccc(-c2nnc(SCC(=O)Nc3cccc(Cl)c3Cl)o2)cc1
inactive: proportion of mobile M. hapla J2 [1] 0.932 | proportion of mobile C. elegans dauer larvae [2] 1 | proportion of mobile D. dipsaci [3] 1

CC(C)C(=O)Nc1ccccc1-c1nc(-c2ccccc2)no1
inactive: proportion of mobile M. hapla J2 [1] 0.957 | proportion of mobile C. elegans dauer larvae [2] 1 | proportion of mobile D. dipsaci [3] 1

O=C(CSc1nnc(-c2ccccc2)o1)c1ccc(Br)cc1
inactive: proportion of mobile M. hapla J2 [1] 0.966 | proportion of mobile C. elegans dauer larvae [2] 1 | proportion of mobile D. dipsaci [3] 1
